# Data published in paper PMC5540273 (PLoS ONE, 2017).
# System: TXK
# Conditions: concentration: 1 μM, replicates: in singlicate; n = 1
# 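Also: KINOMEscan kinase panel screen.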
row,Compound,%Inh [%]
1,CC(C)(C)n1cnc2c(N)ncnc21 [SKF-97359],0
2,Cc1cccc(Cn2ccn3c(=O)cc(N4CCOCC4)nc23)c1 [GSK2297542],0
3,c1ccc(-c2cc(-c3c[nH]nc3-c3ccccn3)ccn2)cc1 [GW576604],0
4,O=C(Nc1cccc(-c2nn3ncccc3c2-c2ccnc(Nc3cccc(C(F)(F)F)c3)n2)c1)c1c(F)cccc1F [GSK299495],76
5,COc1cc2c(cc1OC[C@@H](O)CO)ncc1c3ccc(C#N)cc3[nH]c21,0
6,N#Cc1ccc(-c2cc(-c3c[nH]nc3-c3ccccn3)ccn2)cc1 [GW693028],6
7,Fc1ccc(-c2ncn(CCCN3CCOCC3)c2-c2ccccn2)cc1 [SB-211742],5
8,COc1ccc(Nc2nccc(N3CCC(NC(=O)Nc4cccc(C(C)=O)c4)C3)n2)cc1 (stereo not drawn) [GSK1379731],0
9,Cn1cc(-c2ccc3c(c2)CCN3C(=O)Cc2ccccc2Cl)c2c(N)ncnc21 [GSK2608885],85
10,CNc1ncnc2[nH]ncc12 [SKF-18355],0
11,Cc1cccc(-c2nc(Nc3ccc4ncsc4c3)c3ccccc3n2)n1 [GW867588],0
12,[2H]C([2H])(c1cccc(C(F)(F)F)c1C)n1ccn2c(=O)nc(N3CCOCC3)cc12 [GSK2336394],0
13,Cc1c2ccc(N(C)c3ccnc(Nc4cccc(S(N)(=O)=O)c4)n3)cc2nn1Cc1ccccc1.Cl.Cl [GW787226],17
14,O=C(c1ccc(-c2cc(-c3c[nH]nc3-c3ccccn3)ccn2)cc1)N1CCOCC1 [GW812171],11
15,CCn1cnc2c(N)ncnc21 [GW345098],8
16,Cl.Nc1ncnc2occ(-c3ccc(NC(=O)Nc4cc(C(F)(F)F)ccc4F)cc3)c12 [SB-707548],0
17,CC(=O)Nc1ccc(COc2ccc(Nc3ccnc4cc(-c5ccccn5)ccc34)cc2)cc1.Cl [GW440148],3
18,Cc1nnc(-c2ccc3occ(-c4ccc(C(C)O)cc4)c3c2)o1 (stereo not drawn),4

row,Compound,%Inh [%]
1,Cc1nnc(-c2ccc3ncc(-c4ccc(S(C)=O)cc4)n3c2)o1 (stereo not drawn),0
2,c1ccc(-c2n[nH]cc2-c2ccnc3ccccc23)nc1 [GW271431],4
3,CCCCCc1nc2c(N)ncnc2n1CCCCC [SKF-97255],12
4,CN1c2ccc(CNc3ccc(F)cc3)cc2-c2c(cnn2C)S1(=O)=O,0
5,NCC(NC(=O)c1cc(-c2cn[nH]c2)c(-c2ccnc3[nH]ccc23)s1)c1ccccc1.O=C(O)C(F)(F)F.O=C(O)C(F)(F)F (stereo not drawn) [GSK1325775],10
6,O=C(Nc1n[nH]c2cc(-c3cccc(F)c3)ccc12)C1CC1 [SB-735464],14
7,COc1ccc(COc2cc(-n3cnc4ccccc43)sc2C(N)=O)cc1 [GSK1024304],20
8,CN(C(=O)c1ccc(-c2cc(-c3c[nH]nc3-c3ccccn3)ccn2)cc1)C1CCOCC1 [GW810083],0
9,O=c1cc(N2CCOCC2)nc2n(Cc3cccc(Cl)c3Cl)c(C3CC3)nn12 [GSK2358994],7
10,COc1cc2ncn(-c3cc(OCc4sccc4Cl)c(C(N)=O)s3)c2cc1OC [GSK448459],0
11,CCc1ccnc(/C=C/c2n[nH]c3cc(Sc4ccccc4C(=O)NC)ccc23)c1,0
12,CSc1ccc(-c2cc3ncnc(SCC(=O)O)c3s2)cc1,0
13,COc1ccc(Nc2nccc(N3CCC(NC(=O)Nc4cc(C)ccc4C)C3)n2)cc1 (stereo not drawn) [GSK1379741],0
14,Cc1c(Cn2c(C)nn3c(=O)cc(N4CCOC(C)C4)nc23)cccc1C(F)(F)F (stereo not drawn) [GSK2344444],0
15,O=C1NC(=O)C(N2CCc3ccccc32)=C1c1cccc(Cl)c1 [SB-408010],0
16,Cn1ccc2ncnc(Oc3ccc(NC(=O)Nc4ccncc4)c(Cl)c3)c21,0
17,O=C(NOCC1CC1)c1ccc(F)c(F)c1Nc1ccc(I)cc1Cl,0
18,Cc1ccc(NC(=O)c2ccnc(N3CCN(C)CC3)c2)cc1-c1ccc(C(=O)NCC2CC2)cc1 [GW775604],0

# System: TYK2(JH1domain-catalytic)
# Conditions: concentration: 1 μM, replicates: in singlicate; n = 1
row,Compound,%Inh [%]
1,CC(C)(C)n1cnc2c(N)ncnc21 [SKF-97359],21
2,Cc1cccc(Cn2ccn3c(=O)cc(N4CCOCC4)nc23)c1 [GSK2297542],0
3,c1ccc(-c2cc(-c3c[nH]nc3-c3ccccn3)ccn2)cc1 [GW576604],13
4,O=C(Nc1cccc(-c2nn3ncccc3c2-c2ccnc(Nc3cccc(C(F)(F)F)c3)n2)c1)c1c(F)cccc1F [GSK299495],22
5,COc1cc2c(cc1OC[C@@H](O)CO)ncc1c3ccc(C#N)cc3[nH]c21,0
6,N#Cc1ccc(-c2cc(-c3c[nH]nc3-c3ccccn3)ccn2)cc1 [GW693028],1
7,Fc1ccc(-c2ncn(CCCN3CCOCC3)c2-c2ccccn2)cc1 [SB-211742],0
8,COc1ccc(Nc2nccc(N3CCC(NC(=O)Nc4cccc(C(C)=O)c4)C3)n2)cc1 (stereo not drawn) [GSK1379731],35
9,Cn1cc(-c2ccc3c(c2)CCN3C(=O)Cc2ccccc2Cl)c2c(N)ncnc21 [GSK2608885],33
10,CNc1ncnc2[nH]ncc12 [SKF-18355],15
11,Cc1cccc(-c2nc(Nc3ccc4ncsc4c3)c3ccccc3n2)n1 [GW867588],0
12,[2H]C([2H])(c1cccc(C(F)(F)F)c1C)n1ccn2c(=O)nc(N3CCOCC3)cc12 [GSK2336394],71
13,Cc1c2ccc(N(C)c3ccnc(Nc4cccc(S(N)(=O)=O)c4)n3)cc2nn1Cc1ccccc1.Cl.Cl [GW787226],16
14,O=C(c1ccc(-c2cc(-c3c[nH]nc3-c3ccccn3)ccn2)cc1)N1CCOCC1 [GW812171],0
15,CCn1cnc2c(N)ncnc21 [GW345098],23
16,Cl.Nc1ncnc2occ(-c3ccc(NC(=O)Nc4cc(C(F)(F)F)ccc4F)cc3)c12 [SB-707548],0
17,CC(=O)Nc1ccc(COc2ccc(Nc3ccnc4cc(-c5ccccn5)ccc34)cc2)cc1.Cl [GW440148],20
18,Cc1nnc(-c2ccc3occ(-c4ccc(C(C)O)cc4)c3c2)o1 (stereo not drawn),0

row,Compound,%Inh [%]
1,Cc1nnc(-c2ccc3ncc(-c4ccc(S(C)=O)cc4)n3c2)o1 (stereo not drawn),5
2,c1ccc(-c2n[nH]cc2-c2ccnc3ccccc23)nc1 [GW271431],17
3,CCCCCc1nc2c(N)ncnc2n1CCCCC [SKF-97255],7
4,CN1c2ccc(CNc3ccc(F)cc3)cc2-c2c(cnn2C)S1(=O)=O,0
5,NCC(NC(=O)c1cc(-c2cn[nH]c2)c(-c2ccnc3[nH]ccc23)s1)c1ccccc1.O=C(O)C(F)(F)F.O=C(O)C(F)(F)F (stereo not drawn) [GSK1325775],49
6,O=C(Nc1n[nH]c2cc(-c3cccc(F)c3)ccc12)C1CC1 [SB-735464],1
7,COc1ccc(COc2cc(-n3cnc4ccccc43)sc2C(N)=O)cc1 [GSK1024304],4
8,CN(C(=O)c1ccc(-c2cc(-c3c[nH]nc3-c3ccccn3)ccn2)cc1)C1CCOCC1 [GW810083],12
9,O=c1cc(N2CCOCC2)nc2n(Cc3cccc(Cl)c3Cl)c(C3CC3)nn12 [GSK2358994],11
10,COc1cc2ncn(-c3cc(OCc4sccc4Cl)c(C(N)=O)s3)c2cc1OC [GSK448459],22
11,CCc1ccnc(/C=C/c2n[nH]c3cc(Sc4ccccc4C(=O)NC)ccc23)c1,11
12,CSc1ccc(-c2cc3ncnc(SCC(=O)O)c3s2)cc1,0
13,COc1ccc(Nc2nccc(N3CCC(NC(=O)Nc4cc(C)ccc4C)C3)n2)cc1 (stereo not drawn) [GSK1379741],0
14,Cc1c(Cn2c(C)nn3c(=O)cc(N4CCOC(C)C4)nc23)cccc1C(F)(F)F (stereo not drawn) [GSK2344444],13
15,O=C1NC(=O)C(N2CCc3ccccc32)=C1c1cccc(Cl)c1 [SB-408010],4
16,Cn1ccc2ncnc(Oc3ccc(NC(=O)Nc4ccncc4)c(Cl)c3)c21,3
17,O=C(NOCC1CC1)c1ccc(F)c(F)c1Nc1ccc(I)cc1Cl,0
18,Cc1ccc(NC(=O)c2ccnc(N3CCN(C)CC3)c2)cc1-c1ccc(C(=O)NCC2CC2)cc1 [GW775604],100
